D1 agonist = human D1 receptor agonism; P21728; HEK293 T-REx D1 cells, calcium flux, agonist mode; activation, % at 2 µM; 360,000 compounds, 1% hits
Target sequence (P21728 whole entry, looked up): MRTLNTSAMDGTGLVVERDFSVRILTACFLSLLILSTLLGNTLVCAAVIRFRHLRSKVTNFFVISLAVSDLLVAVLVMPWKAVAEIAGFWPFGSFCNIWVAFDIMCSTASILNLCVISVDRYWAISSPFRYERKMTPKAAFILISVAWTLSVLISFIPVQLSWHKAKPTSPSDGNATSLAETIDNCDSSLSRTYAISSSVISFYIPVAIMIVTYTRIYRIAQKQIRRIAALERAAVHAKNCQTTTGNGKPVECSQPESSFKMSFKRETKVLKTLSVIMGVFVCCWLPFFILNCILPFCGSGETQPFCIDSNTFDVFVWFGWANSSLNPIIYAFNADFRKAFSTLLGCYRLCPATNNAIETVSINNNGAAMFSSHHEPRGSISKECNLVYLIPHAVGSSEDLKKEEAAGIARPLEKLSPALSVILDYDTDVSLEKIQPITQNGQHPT
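Agonism was scored from calcium flux recorded over 180 s (1 read/s) after pintool compound addition, following a 10-cycle baseline. Cells were inducible force-coupled HEK293 TREx D1, plated overnight at 30 C and loaded with no-wash calcium dye.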
TRHR agonist = TRH receptor (human) agonism. AID 493084. 360,000 compounds, 0.18% hits. activation, % at 2 µM. TRHR cells, calcium flux fluo-8, FDSS agonist mode
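Read-out: compound-evoked intracellular calcium rise in TRHR cells, fluo-8 dye, kinetic FDSS fluorescence at 1 s/cycle following a 10-cycle baseline. Cells cultured overnight before dye loading (30 min–1.5 h, RT).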
TRHR enhancer = allosterically enhances the human TRH receptor; P34981; TRHR cells, fluo-8 calcium fluorescence, EC20 TRH enhancement; 360,000 compounds, 0.66% hits; enhancement, % at 2 µM; in the data active = enhancement above about 30%
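Enhancer read-out: after compound pinning and an initial kinetic agonist-mode read, an EC20 of TRH (10 nM final) was injected and fluo-8 calcium signal (Ex 480/Em 530) followed at 1 s/cycle for 100 cycles in TRHR-expressing cells.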
D1 antag = blocks dopamine activation of the human D1 receptor. P21728. HEK293 TREx D1 cells, calcium flux, dopamine EC80; hits give low values. activity change, negative = inhibition, % at 10 µM. 360,000 compounds, 3.2% hits; in the data active = activity change below about -30%
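Compound effects on dopamine-evoked calcium signalling were measured in tetracycline-induced HEK293 Trex D1 cells. Dopamine at EC80 followed a 180 s compound pre-read, and fluorescence was tracked kinetically for 180 s more.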
D1 potentiator = human D1 dopamine receptor positive modulation; P21728; HEK293 TREx D1 cells, calcium flux, dopamine EC20 potentiation; potentiation, % at 10 µM; 360,000 compounds, 0.036% hits; AID 504651; in the data active = potentiation above about 30%
LDHA block = blocks human lactate dehydrogenase A; P00338; purified LDHA, NADH/diaphorase-resazurin fluorescence; hits give low values; activity change, % (values are at about 110 or 230 µM); 480,000 compounds, 0.15% hits; AID 1347041; in the data active = activity change below about -30%
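Enzyme activity of human lactate dehydrogenase 5 (2 nM; 0.06 mM NADH, 0.2 mM pyruvate, 5 min, RT) is measured via a resazurin/diaphorase fluorescence readout of residual NADH.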
Numbers stand for hits; . = inactive; / = no result given; ! = repeats disagree. In the library only some 3.6% were active in any assay of this set; here they are far more common. Rule as the data show it, unless noted: active = activation above about 30%; inactive = the rest.

SMILES	D1 agonist	TRHR agonist	TRHR enhancer	D1 antag	D1 potentiator	LDHA block
CC(C)CCN1CCCC1C(=O)O (stereo not given)	/	/	/	/	/	.
Cc1ccc(F)cc1NC(=O)c1nn(C)c(=O)c2ccccc12	/	/	/	/	/	.
CC(Oc1ccc(Cl)cc1)C(=O)NC(C)c1ccc2ccccc2c1 (stereo not given)	/	/	/	/	/	.
C=CCN1C(=O)c2cccc3c(N4CCCCC4)ccc(c23)C1=O	89	34	.	.	.	.
COc1cc(/C=C2\C(=N)N3N=C(S(C)(=O)=O)SC3=NC2=O)ccc1OCCOc1ccccc1C	.	.	35.3	.	.	.
O=C(COc1ccccc1)Nc1nc(-c2ccc(Br)s2)ns1	/	/	/	/	/	.
CCOC(=O)C(NC(=O)c1ccccc1)c1c(C)nn(-c2cccc(C(F)(F)F)c2)c1C (stereo not given)	/	/	/	/	/	.
CCn1cc(CN2CCCC(CO)(Cc3ccc(F)cc3)C2)c2ccccc21 (stereo not given)	30.6	.	.	.	.	.
O=C(NCCc1ccc(Cl)cc1)c1cc(-c2ccncc2)nc2ccccc12	.	.	.	.	.	.
Cc1c(CC(=O)NCCCC(=O)O)c(=O)oc2cc3occ(-c4ccccc4)c3cc12	.	.	.	.	.	.
CSc1nc(SCC(N)=O)c2c3c(sc2n1)CN(C)CC3	.	.	.	.	.	.
Cn1cccc1/C=C1/SC(=S)N(CC(=O)O)C1=O	.	.	.	.	.	.
CCOC(=O)c1c(NC(=O)CCCN2CCCCC2)sc2c1CC(C)(C)OC2	/	/	/	/	/	.
O=C1c2cccc3c(N4CCCCC4)ccc(c23)C(=O)N1c1cccc(O)c1	300	73	.	.	.	.
CCOc1ccc(-c2cc(C(=O)NCCCOC)c3ccccc3n2)cc1	/	/	/	/	/	.
CCOc1ccc(OCC)c(S(=O)(=O)N2CCOCC2)c1	.	.	33	.	.	.
O=C(CCNC(=O)Cn1ccc2ccccc2c1=O)NCCCN1CCN(c2ccccc2F)CC1	.	.	.	-68	.	.
O=C(Nc1cccc([N+](=O)[O-])c1)c1ccc2ccccc2c1O	.	.	.	-33	.	.
Fc1cccc(/C=N/Nc2ccc(C(F)(F)F)cn2)c1	/	/	/	/	/	.
COC(=O)CC(NC(=O)Cc1ccc(Cl)c(Cl)c1)c1cccs1 (stereo not given)	/	/	/	/	/	.
O=C(Nc1ccc(S(=O)(=O)NCc2ccco2)cc1)c1ccc(F)cc1	.	.	.	-35	.	.
Cc1c(-c2ccccc2)oc2c(C(=O)NC(C)c3ccccc3)cccc2c1=O (stereo not given)	/	/	/	/	/	.
COC(=O)c1oc2ccccc2c1NC(=O)c1ccccc1O	.	.	.	-43	.	.
CCCCc1cc(=O)oc2c(CN3CCCC3)c(O)c(Cl)cc12	.	.	.	-33.0	.	.
Cc1[nH]c2ccccc2c1C1c2ccccc2C(=O)N1CCC(=O)N1CCN(C)CC1 (stereo not given)	/	/	/	/	/	.
SMILES	D1 agonist	TRHR agonist	TRHR enhancer	D1 antag	D1 potentiator	LDHA block
CCCCCNC(=O)c1nccnc1N	/	/	/	/	/	.
COc1ccccc1CN(Cc1nc2ccccc2c(=O)[nH]1)C(=O)Nc1ccc(C)cc1	.	.	.	.	.	.
Cc1ccc2c(=O)cc(C(=O)Nc3c(C(=O)Nc4cccc(Cl)c4)oc4ccccc34)oc2c1	.	.	.	-46.5	.	.
Cn1cc(Br)c(C(=O)NNC(=O)c2ccccc2)n1	.	.	32	.	.	.
BrCCC1CCCCN1 (stereo not given)	/	/	/	/	/	.
CCc1noc(C)c1C(=O)Oc1ccc(N(C)S(=O)(=O)c2ccccc2)cc1	36	.	.	.	.	.
O=C1CC(c2ccccc2Cl)CC(O)=C1C=NCCCO (stereo not given)	.	.	34	.	.	.
N#Cc1ccc(OC(=O)c2cc(-c3ccc4c(c3)OCCO4)on2)cc1	33	.	.	.	.	.
COc1ccccc1C(=O)Oc1ccc2c(=O)c(-c3ccccc3OC)coc2c1	/	/	/	/	/	.
CCN1CCCC1CNC(=O)Cn1nc(C)n2c(cc3cc(F)ccc32)c1=O (stereo not given)	.	.	35.4	.	.	.
O=C(NCc1ccncc1)c1nc(-c2ccc3cc[nH]c3c2)no1	/	/	/	/	/	.
CC(C)Oc1ccc(CCC(=O)NNC(=S)Nc2ccccc2)cc1	.	.	.	-31.5	.	.
CC(=O)c1ccc(NC(=O)CO/N=C(\C)c2cccs2)cc1	.	.	.	-35.6	.	.
c1cc2c3c(cccc3c1)NC1(CCCCCC1)N2	.	.	.	.	.	.
CC(C)(C)NC(=O)CNC(=O)CC1C=CCC1 (stereo not given)	/	/	/	/	/	.
O=C(COC(=O)c1ccc(S(=O)(=O)NCc2ccco2)cc1)NCc1ccc(F)cc1	.	.	.	-41	.	.
Cc1cc(C)cc(N2CCn3c2nc2c3c(=O)n(Cc3c(F)cccc3Cl)c(=O)n2C)c1	.	.	.	-31	.	.
Cc1ccc(NC(=O)c2oc3ccccc3c2NC(=O)c2cc(=O)c3ccccc3o2)cc1	/	/	/	/	/	.
CCC(C(=O)Nc1ccccc1OC)n1cnc2c1c(=O)n(C)c(=O)n2C (stereo not given)	/	/	/	/	/	.
C[C@H](NC(=O)c1nc[nH]c1C(=O)NCc1ccccc1)c1ccccc1	.	.	.	-41	.	.
CSc1ccccc1C(=O)NC1CCSc2ccccc21 (stereo not given)	.	.	.	-41.0	.	.
CC(=O)NC(Cc1c[nH]c2ccccc12)C(=O)NNC(=O)CSc1nc2ccccc2s1 (stereo not given)	/	/	/	/	/	.
Cc1cc(C)c2c(=O)n(CC(=O)Nc3cccc(Cl)c3C)sc2n1	37	.	.	.	.	.
O=C(Nc1ccccc1)c1nnsc1S(=O)c1ccc(Cl)cc1 (stereo not given)	.	.	.	-41	.	.
Cn1cc(C(=O)N2CCN(Cc3ccc(Cl)cc3)CC2)c(-c2ccc3c(c2)OCCCO3)n1	/	/	/	/	/	.
